# In the library only some 8.3% were active in any assay of this set; here they are far more common.
# MCF10A rereplic: A quantitative high throughput screen for small molecules that induce DNA re-replication in MCF 10a normal breast cells; MCF 10A DNA re-replication, Hoechst nuclear intensity, 48 h; AID 624296, 2012; Potency, µM (doses to about 46.1 µM), for inactives: at the highest dose activity, positive = re-replication, most hits filed as activators; actives 2.9% (n = 350,000); note: potency is the fitted concentration of half-maximal effect; % of control where 0% means no effect; nearly all actives have a fitted effect of over 50% in size
# Giardia kill: Small Molecules that selectively kill Giardia lamblia: qHTS. Giardia lamblia trophozoite viability. activity change, % at 7.66 µM, hits read low. actives 0.15% (n = 340,000); in the data active = activity change below about -80%; inconclusive = between about -30% and that limit;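 note: parasites exposed to compound for two days anaerobically before the ATP read; % is set by controls: 0 for no effect and ±100 for the full control effect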
#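 Giardia lamblia trophozoites (100 cells/well) were incubated with compounds for 48 h at 37 deg C under anaerobic conditions. Viability was read as ATP content by one-step luminescence after 15-30 min at room temperature.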
# RORgamma inh: qHTS for inhibitors of ROR gamma transcriptional activity | Nuclear receptor ROR-gamma (Mus musculus), P51450 | Drosophila S2 Gal4-RORgamma UAS-luciferase reporter, 20 h | Potency, µM (titrated, usually from 53.6 µM), for the others: at the top dose activity change, negative = inhibition, actives largely listed as inhibitors | actives 5.4% (n = 310,000); note: potency is the fitted concentration of half-maximal effect; % is set by controls: 0 for no effect and ±100 for the full control effect; nearly all actives have a fitted effect of over 60% in size
# Target sequence (P51450 whole entry, looked up, the tested form may be a part): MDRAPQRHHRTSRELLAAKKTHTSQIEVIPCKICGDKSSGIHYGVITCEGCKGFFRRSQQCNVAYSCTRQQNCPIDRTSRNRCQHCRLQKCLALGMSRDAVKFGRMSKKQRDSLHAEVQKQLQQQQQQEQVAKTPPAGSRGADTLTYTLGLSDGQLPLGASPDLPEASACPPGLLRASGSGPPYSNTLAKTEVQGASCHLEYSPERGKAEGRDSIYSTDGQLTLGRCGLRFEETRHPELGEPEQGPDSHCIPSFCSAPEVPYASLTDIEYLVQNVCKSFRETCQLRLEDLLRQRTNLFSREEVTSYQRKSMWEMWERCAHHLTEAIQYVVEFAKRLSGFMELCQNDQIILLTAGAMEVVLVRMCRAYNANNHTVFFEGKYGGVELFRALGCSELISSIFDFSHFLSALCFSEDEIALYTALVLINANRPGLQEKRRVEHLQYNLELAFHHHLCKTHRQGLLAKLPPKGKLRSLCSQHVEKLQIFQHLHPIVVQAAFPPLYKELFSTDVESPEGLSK
#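 Compounds are pin-transferred onto Drosophila Schneider cells expressing a copper-inducible Gal4–ROR gamma transactivation domain fusion. After 1 hr, copper sulfate is added to 700 uM final; luciferase is read 20 hr later.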
# SW480 rereplic: A quantitative high throughput screen for small molecules that induce DNA re-replication in SW480 colon adenocarcinoma cells | SW480 DNA re-replication, Hoechst DNA content imaging, 48 h | Potency, µM (highest dose often 46.1 µM), inactives show at the top dose re-replication activation, most hits filed as activators | actives 1.8% (n = 340,000) | AID 624297, 2012; note: potency is the fitted concentration of half-maximal effect; % of control where 0% means no effect; nearly all actives have a fitted effect of over 55% in size
#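 250 cells/well; 23 nL cpd via pin tool; 48 hr, 37 C, 5% CO2; Hoechst 40 min; imager read of total nuclear intensity, ex 405/em 500-530 nm.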
# VP16 counter: VP16 counterscreen qHTS for inhibitors of ROR gamma transcriptional activity | Potency, µM (series often up to 53.6 µM), inactives show at the top dose activity, negative = inhibition, most hits filed as inhibitors | actives 3.5% (n = 310,000) | Drosophila S2 Gal4-VP16 UAS-luciferase, luminescence, 20 h;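 note: Gal4-VP16 expression switched on by copper sulfate through the metallothionein promoter; potency is the fitted concentration of half-maximal effect; % is set by controls: 0 for no effect and ±100 for the full control effect; nearly all actives have a fitted effect of over 50% in size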
# Chronic BCR inh: qHTS Assay to Find Inhibitors of Chronic Active B-Cell Receptor Signaling; ABC-DLBCL IkBa-CBG/CBR reporter, luminescence ratio, 4 h; Potency, µM (titrated, usually from 46.1 µM), inactives show at the highest dose activity change, negative = inhibition, usual class: inhibitors; actives 0.05% (n = 340,000); active = well fitted inhibition curve with a large enough effect in the signal ratio, with a control signal flat, not every such curve was filed as active; inconclusive = small, poorly fitted or top-dose-only effect, or effect the other way, or a change in a side signal; the % refers to the signal ratio;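 note: potency is the fitted concentration of half-maximal effect; plate controls were basal doxycycline-induced cells for no effect and cells given 10 µM MG132 for full effect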
#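 Doxycycline induced both beetle luciferases in TMD8 lymphoma cells; IKK-driven degradation limits the IkappaBalpha-fused green signal, while red luminescence normalises for cell number and nonspecific effects. Compounds tested up to 46 uM, 4 hrs.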
# Active calls of the source: *; u = inconclusive; x = no result shown; [ ] = dose if it differs, or a comment. Unless noted, calls come from the whole dose curve; as a rule, active = well fitted curve in the direction sought with a large enough effect; inconclusive = small, poorly fitted or top-dose-only effect, or another doubt; inactive = no such curve, though single readings can be large; an effect the other way counts as inactive or inconclusive.
SMILES,MCF10A rereplic,Giardia kill,RORgamma inh,SW480 rereplic,VP16 counter,Chronic BCR inh
Cc1cccc(C(=O)NNC(=O)c2csc(N3CCOCC3)n2)c1C,0.7%,-6.6,x,-1.2%,x,-8.5%
O=C(N=C1SC2CS(=O)(=O)CC2N1c1ccc(F)cc1)C1CC1 (configuration not stated),0.3%,0.0,2.1%,-3.8%,-2.9%,0.0%
FC(F)(F)c1nc(NCc2ccccc2)c2nnn(Cc3ccccc3)c2n1,16.6%,5.1,8.91µM*,-2.6%,-27.3%,-1.1%
CC1(C)CC(=O)C(N=Nc2cc(Cl)c(Cl)c(Cl)c2)=C(O)C1,11.8%,3.5,25.5%,-12.5%,u,7.9%
CCOc1cccc(C(=O)NC(=S)Nc2cccnc2)c1,0.1%,-18.4,14.1µM*,-5.5%,u,-11.6%
O=C(/C=C/c1cccs1)NC(=S)NNC(=O)Cc1cccs1,u,-4.2,11.2µM*,6.7%,u,u
O=C(NC(=S)Nc1ccc(CN2CCOCC2)cc1)c1ccc([N+](=O)[O-])cc1Cl,4.1%,u,7.94µM*,8.5%,u,-0.4%
CCCC(Oc1ccc(Br)cc1)c1nc2c3cc(OC)c(OC)cc3nc(=S)n2[nH]1 (configuration not stated),u,-11.3,1.26µM*,2.1%,3.55µM*,u
CC(NC(=S)Nc1ccccc1Cl)C(c1ccccc1)N1CCOCC1 (configuration not stated),-26.8%,17.2,3.98µM*,-15.8%,u,u
CCCCN(C(=O)c1ccc([N+](=O)[O-])o1)c1c(N)n(CCCC)c(=O)[nH]c1=O,6.7%,1.4,x,10.6%,x,7.3%
COC(=O)C(O)C1C(C)(C)C(OC(C)=O)C2CC3=C4CC(=O)OC(c5ccoc5)[C@]4(C)CCC3[C@@]1(C)C2=O (some centres not stated),x,x,12.6µM*,x,4.3%,x
Cc1ccc(-c2csc3ncnc(N4CCc5ccccc5C4)c23)cc1,18.4µM*,14.7,33.5%,7.0%,2.1%,26.3%
C/C(=N\NC(=S)NCCc1ccccc1)c1cccs1,4.2%,4.0,4.47µM*,x,1.41µM*,u
Cc1snc(SCC(=O)N/N=C(\N)COc2ccc(F)cc2)c1C#N,2.1%,9.1,2.51µM*,-9.5%,4.47µM*,4.3%
C/C(N)=C(/C#N)C(=O)CSc1nc2ccccc2c(=O)n1Cc1ccc(F)cc1,22.8%,-17.3,2.82µM*,3.8%,3.55µM*,u
CCOC(=O)C(NC(=O)c1ccccc1Cl)(Nc1ccc(C)c(C)c1)C(F)(F)F (configuration not stated),-67.8%,2.3,-12.7%,4.11µM*,-6.3%,-10.1%
CCN1C(=O)[C@H]2[C@H]3CN=C(SC)N3[C@@](CC)(C(=O)OC)[C@H]2C1=O,u,-2.5,x,u,x,-2.1%
CN(CC(=O)Nc1ccccc1Br)C(=O)CN(C)C1CCCCC1,20.4%,3.8,x,-22.5%,x,0.0%
Cc1cc(C(=O)N/N=C/c2ccc(C)s2)n[nH]1,0.3%,-20.8,-7.2%,-7.5%,-9.0%,u
O=C(NC(=S)NCc1ccc(Cl)cc1Cl)c1ccco1,u,4.4,x,1.8%,x,3.7%
COc1cc(/C=N/Nc2nc(Nc3ccccc3)nc(-n3nc(C)cc3C)n2)cc(OC)c1OC,14.6µM*,16.2,5.01µM*,u,6.31µM*,u
O=C(COC(=O)c1cc(S(=O)(=O)N2CCOCC2)ccc1Cl)Nc1ccccc1Cl,-0.5%,0.2,x,-2.0%,x,u
COc1cc(C(=O)N/N=C(\c2ccccc2)c2ccccn2)cc(OC)c1OC,18.4µM*,-3.9,1.26µM*,u,1.26µM*,-19.3%
CN1CCN(C(=S)NC(=O)c2cccc(S(=O)(=O)N(C)C)c2)CC1,-28.5%,-20.1,14.1µM*,5.6%[1.84 µM],u,2.1%
CC(=O)N1CCN(c2ccccc2NC(=O)c2ccc(-c3cccc([N+](=O)[O-])c3)o2)CC1,-1.3%,29.6,-4.8%,-5.2%,10.7%,2.0%
SMILES,MCF10A rereplic,Giardia kill,RORgamma inh,SW480 rereplic,VP16 counter,Chronic BCR inh
CCSc1nnc(NC(=O)C2Cc3ccccc3CN2C(=O)c2ccco2)s1 (configuration not stated),u,16.7,10µM*,-4.1%,u,1.0%
COc1ccc(-c2cn3cc(C(=O)NN)ccc3n2)cc1,-0.9%,-8.5,u,-9.8%,10µM*,u
C=CCC(Nc1ccccc1)c1ccc(OC)c(OC)c1 (configuration not stated),x,x,13.2%,x,7.3%,-15.6%
O=C(CN1C(=O)NC2(CCCc3ccccc32)C1=O)N1CCc2ccccc2C1 (configuration not stated),-6.5%,-4.3,5.6%,5.9%,-5.2%,0.4%
COc1ccc(/C=N/Nc2nc(N3CCCC3)nc(N3CCCC3)n2)c(OC)c1OC,u,11.5,7.94µM*,0.8%,-15.6%,1.6%
O=C(CCc1ccccc1)Nc1ncn[nH]1,-3.8%,-10.6,-5.4%,-5.8%,1.3%,-2.2%
CNC(=S)N/N=C/c1cc(C)n(-c2ccc(Cl)c(Cl)c2)c1C,u,-3.9,0.794µM*,8.5%,4.47µM*,u
Cc1ccc(C)c(-c2nnc(NC(=O)CCS(=O)(=O)c3ccccc3)o2)c1,u,1.1,x,-1.7%,x,3.5%
COC(=O)c1sc(NC(=O)c2cc3c(s2)CCCC3)nc1C,u,-16.4,1.78µM*,16.4%,u,-18.4%
Cc1ccc(Cc2cnc(NC(=O)c3ccco3)s2)cc1,15.2%,-6.3,u,17.6%,5.62µM*,u
O=C(NC(=S)Nc1ccccc1N1CCOCC1)c1ccc(-c2cccc(Cl)c2)o1,u,10.1,2.51µM*,0.2%,5.62µM*,-8.9%
C=CCN=c1scc(-c2ccco2)n1/N=C/c1ccc(O)c(O)c1O,25.5%,6.0,3.16µM*,u,10µM*,-0.6%
CCOC(=O)c1c(NC(N)=O)sc(C)c1C,2.7%,-6.3,22.8%[0.365 µM],-21.6%,x,u
O=C(c1cc(-c2ccc(Cl)cc2)n(-c2ccc(Cl)c(Cl)c2)n1)N1CCOCC1,u,8.6,2.24µM*,16.2%,u,u
CC(=O)NC(=S)Nc1cccc([N+](=O)[O-])c1,u,-19.6,u,1.5%,16.3%,-3.6%
C=CCc1cccc(/C=N/NC(=O)C(=O)Nc2ccc(C)cc2)c1O,2.0%,17.1,2.24µM*,3.8%,11.2µM*,u
COc1cccc(C(=O)Nc2ccc(NC(=O)c3cc4ccccc4o3)c(OC)c2)c1,10.3µM*,-7.4,-25.2%,u,-19.9%,1.9%
CCc1sc(-c2cc3ccc(O)cc3oc2=O)nc1-c1ccc(C)cc1,x,2.4,x,x,x,x
CC(=O)Nc1ccc(-c2cc(C(=O)O)c3ccc(C)cc3n2)cc1,10.3%,8.9,-27.0%,-0.6%,-5.5%,-17.9%

# Compound activity as filed in PubChem.
